Among the data in ChEMBL document CHEMBL4303097 (2020) are Inhibition index values, retold here.

In all, about 1,500 compounds were measured (“Inhibition index”: median about 0.17, highest 2% from about 1.3 on). This is one part of a sample in which the highest values are shown more often than they occur.

The experiment deals with SARS-CoV-2. Description: Inhibition of cell viability relative to arbidol control (inhibition index > 1 indicates higher activity) measured by fluorescence (OD590nm) in Vero E6 cells infected with SARS-CoV-2 (strain BavPat1) at MOI 0.002 after 72hrs. The class given is functional, Chlorocebus sabaeus, Vero C1008.
Consider `Cc1[nH]cnc1CN1CCc2c(c3ccccc3n2C)C1=O.Cl` [ALOSETRON HYDROCHLORIDE], for which the Inhibition index is on record as 0.152. For the compound `C[C@]12CCC(=O)C=C1CC[C@@H]1[C@@H]2[C@@H](O)C[C@@]2(C)[C@H]1CC[C@]2(O)C(=O)CO` [HYDROCORTISONE], the Inhibition index worked out at 0.1194. Consider `C=C1/C(=C\C=C2/CCC[C@]3(C)[C@@H]([C@H](C)CCCC(C)C)CC[C@@H]23)C[C@@H](O)C[C@@H]1O` [ALFACALCIDOL], for which the Inhibition index is listed as -0.1396. Consider `CC(C)NCC(O)c1cc(O)cc(O)c1.CC(C)NCC(O)c1cc(O)cc(O)c1.O=S(=O)(O)O` (stereo not drawn) [METAPROTERENOL SULFATE], for which the Inhibition index is reported as 0.06285. In turn, `Cc1ccc(/C(=C\CN2CCCC2)c2ccccn2)cc1.Cl` showed an Inhibition index of 0.8569. Turning to `CC(C)(O/N=C(\C(=O)N[C@@H]1C(=O)N2C(C(=O)[O-])=C(C[n+]3ccccc3)CS[C@H]12)c1csc(N)n1)C(=O)O.O.O.O.O.O`, the Inhibition index amounted to 0.06868. With `CN(C)CCc1c[nH]c2ccc(Cn3cncn3)cc12.O=C(O)c1ccccc1` [RIZATRIPTAN BENZOATE], the Inhibition index was 0.7991. Regarding `Cl.Nc1nc2ccc(OC(F)(F)F)cc2s1`, the Inhibition index is recorded as 0.04491. `C[C@]12CCC(=O)C=C1CC[C@@H]1[C@@H]2C(=O)C[C@]2(C)C(=O)CC[C@@H]12` [ADRENOTERONE] displayed an Inhibition index of 0.3653.

For the compound `Cl.N[C@@H]1CCCCN(c2c(F)cc3c(=O)c(C(=O)O)cn(C4CC4)c3c2Cl)C1` [BESIFLOXACIN HYDROCHLORIDE], the Inhibition index turned out to be 0.08463. `Cl.NC1CCN(c2nc3c(cc2F)c(=O)c(C(=O)O)cn3-c2ccc(F)cc2F)C1` (stereo not drawn) came in with an Inhibition index of 0.1095. As for `CC(C)n1c(/C=C/[C@H](O)C[C@H](O)CC(=O)[O-])c(-c2ccc(F)cc2)c2ccccc21.[Na+]`, the figure is -0.06663; as for `NC12CC3CC(CC(C3)C1)C2.NC12CC3CC(CC(C3)C1)C2.O=C(O)/C=C\C(=O)O`, 0.02174; as for `CO/N=C(\C(=O)N[C@@H]1C(=O)N2C(C(=O)OC(C)OC(C)=O)=C(COC(N)=O)CS[C@H]12)c1ccco1` (stereo partly drawn) [CEFUROXIME AXETIL], 0.1456.

On to `CC(=O)S[C@@H]1CC2=CC(=O)CC[C@]2(C)[C@H]2CC[C@@]3(C)[C@@H](CC[C@@]34CCC(=O)O4)[C@H]12` [SPIRONOLACTONE], for which the Inhibition index stood at 0.4829. `CC12CC3CC(C)(C1)CC(N)(C3)C2.Cl` [MEMANTINE HYDROCHLORIDE] yielded an Inhibition index of 0.5095. In turn, `Cc1cccc(C)c1NC(=O)CC12CCCN1CCC2.Cl` came in with an Inhibition index of 0.08672. Under `CC(=O)O[C@H]1C[C@@H]2CC[C@@H]3[C@H](CC[C@@]4(C)[C@H]3C[C@H]([N+]3(C)CCCCC3)[C@@H]4OC(C)=O)[C@@]2(C)C[C@@H]1[N+]1(C)CCCCC1.[Br-].[Br-]` [PANCURONIUM BROMIDE] stands 0.06422. Compound `N=C(N)c1ccc(OCCCCCOc2ccc(C(=N)N)cc2)cc1.O=S(=O)(O)CCO.O=S(=O)(O)CCO` [PENTAMIDINE ISETHIONATE] returned an Inhibition index of -0.04121. As for `CC#C[C@]1(O)CC[C@H]2[C@@H]3CCC4=CC(=O)CCC4=C3[C@@H](c3ccc(N(C)C)cc3)C[C@@]21C` [MIFEPRISTONE], the Inhibition index came out at 0.1807.

Take `C[C@]12CC[C@H](O)C[C@@H]1CC[C@@H]1[C@@H]2CC[C@]2(C)C(=O)CC[C@@H]12` [EPIANDROSTERONE]: the Inhibition index is 1.075. `CC(C)(C)NC[C@H](O)c1ccc(O)c(CO)c1.Cl` [LEVALBUTEROL HYDROCHLORIDE] displayed an Inhibition index of 1.311. The compound `CCN1CCC[C@H]1CNC(=O)c1c(OC)ccc(Br)c1OC.Cl` registered an Inhibition index of 0.3465. Under `CN1CCc2cccc3c2[C@H]1Cc1ccc(O)c(O)c1-3.CN1CCc2cccc3c2[C@H]1Cc1ccc(O)c(O)c1-3.Cl.Cl.O` [APOMORPHINE HYDROCHLORIDE] stands 0.4481; under `CN1CCN(CCCN2c3ccccc3Sc3ccc(C(F)(F)F)cc32)CC1.Cl.Cl` [TRIFLUOPERAZINE HYDROCHLORIDE], -0.1697; under `Br.COc1ccc2c3c1O[C@H]1C[C@@H](O)C=C[C@@]31CCN(C)C2` [GALANTAMINE HYDROBROMIDE], 0.03283. Turning to `CCOC(=O)O[C@]1(C(=O)OCCl)CC[C@H]2[C@@H]3CCC4=CC(=O)C=C[C@]4(C)[C@H]3[C@@H](O)C[C@@]21C` [LOTEPREDNOL ETABONATE], the Inhibition index is recorded as 0.5857. Under `CCN1CCN(C(=O)N[C@@H](C(=O)N[C@@H]2C(=O)N3C(C(=O)O)=C(CSc4nnnn4C)CS[C@H]23)c2ccc(O)cc2)C(=O)C1=O.O.O` [CEFOPERAZONE DIHYDRATE] stands 0.2339. `CN1CCC(=C2c3ccccc3CC(=O)c3sccc32)CC1.O=C(O)/C=C/C(=O)O` [KETOTIFEN FUMARATE] gave an Inhibition index of 0.837. For the compound `C[C@]12CCC(=O)C(O)=C1CC[C@@H]1[C@@H]2CC[C@]2(C)C(=O)CC[C@@H]12` [FORMESTANE], the Inhibition index is recorded as 1.365. Consider `CC(C)(C)NC(=O)[C@H]1CC[C@H]2[C@@H]3CC[C@H]4NC(=O)C=C[C@]4(C)[C@H]3CC[C@]12C` [FINASTERIDE], for which the Inhibition index was 0.2658. For the compound `CC(=O)OCC(=O)[C@@]12OC3(CCCC3)O[C@@H]1C[C@H]1[C@@H]3CCC4=CC(=O)C=C[C@]4(C)[C@@]3(F)[C@@H](O)C[C@@]12C` [AMCINONIDE], the Inhibition index is 0.9715. For the compound `COc1cc(NC(C)CCCN)c2ncccc2c1.O=P(O)(O)O.O=P(O)(O)O` (stereo not drawn) [PRIMAQUINE PHOSPHATE], the Inhibition index is listed as 0.6817. `C[C@@H]1C[C@H]2[C@@H]3C[C@H](F)C4=CC(=O)C=C[C@]4(C)[C@@]3(Cl)[C@@H](O)C[C@]2(C)[C@H]1C(=O)COC(=O)C(C)(C)C` [CLOCORTOLONE PIVALATE] displayed an Inhibition index of 0.111. For `CC[N+](C)(C)Cc1ccccc1Br.Cc1ccc(S(=O)(=O)[O-])cc1` [BRETYLIUM TOSYLATE], the Inhibition index is 0.2627. Consider `Cl.Nc1c2c(nc3ccccc13)CCCC2` [TACRINE HYDROCHLORIDE], for which the Inhibition index is 1.442. Compound `O.O=P(O)(O)C(O)(Cc1cccnc1)P(=O)(O)O` came in with an Inhibition index of 0.3004. With `CO[C@@H]1[C@@H](O[C@@H]2O[C@H](C)[C@@H](O[C@H]3C[C@@](C)(O)[C@@H](OC(=O)CC(C)C)[C@H](C)O3)[C@H](N(C)C)[C@H]2O)[C@@H](CC=O)C[C@@H](C)[C@@H](O)/C=C/C=C/C[C@@H](C)OC(=O)C[C@H]1OC(C)=O` [JOSAMYCIN], the Inhibition index came to 0.1589.

Regarding `CC1(C)O[C@@H]2C[C@H]3[C@@H]4CCC5=CC(=O)C=C[C@]5(C)[C@H]4[C@@H](O)C[C@]3(C)[C@]2(C(=O)CO)O1` [DESONIDE], the Inhibition index worked out at 1.58. As for `CCCCOc1ccc(OCCCN2CCOCC2)cc1.Cl` [PRAMOXINE HYDROCHLORIDE], the Inhibition index came out at 0.1376.

In turn, `C=C[C@H]1CN2CC[C@H]1C[C@@H]2[C@@H](O)c1ccnc2ccc(OC)cc12.Cl.O` gave an Inhibition index of 1.411. With `CC[N+](C)(CC)CCC[n+]1c(-c2ccccc2)c2cc(N)ccc2c2ccc(N)cc21.[I-].[I-]` [PROPIDIUM], the Inhibition index is listed as 0.2273.

On to `CCCC1O[C@@H]2C[C@H]3[C@@H]4CCC5=CC(=O)C=C[C@]5(C)[C@H]4[C@@H](O)C[C@]3(C)[C@]2(C(=O)CO)O1` (stereo partly drawn) [BUDESONIDE], for which the Inhibition index was 0.726.
